Assay outcomes as filed in PubChem BioAssay.
Sampled rows, rich in hits. Any-hit rate of the full collection: about 1.4%.
CCT modulator = changes cytosolic chaperonin activity. purified chaperonin ATPase assay, HTRF ADP detection, 30 min. AID 651819. actives 0.3% (n = 360,000). activity change, % (no concentration beside the values), hits read low; in the data active = activity change below about -30%; note: % is set by controls: 0 for no effect and ±100 for the full control effect
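Nucleotide hydrolysis assay: TRiC at 20–40 nM final (set by batch activity) with 10 uM ATP, 30 min at 37 °C, in presence of 76 uM compound. Detection by competitive ADP HTRF, 30 min ambient.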
12-LOX inh = inhibitors of human 12S-lipoxygenase ALOX12 | Potency, µM (top dose mostly 108 µM), inactives show at the top dose activity change, negative = inhibition, actives largely listed as inhibitors | actives 1.1% (n = 580,000) | purified 12hLO, xylenol orange hydroperoxide absorbance; note: potency is the fitted concentration of half-maximal effect; % is set by controls: 0 for no effect and ±100 for the full control effect
Target sequence (P18054 whole entry, looked up): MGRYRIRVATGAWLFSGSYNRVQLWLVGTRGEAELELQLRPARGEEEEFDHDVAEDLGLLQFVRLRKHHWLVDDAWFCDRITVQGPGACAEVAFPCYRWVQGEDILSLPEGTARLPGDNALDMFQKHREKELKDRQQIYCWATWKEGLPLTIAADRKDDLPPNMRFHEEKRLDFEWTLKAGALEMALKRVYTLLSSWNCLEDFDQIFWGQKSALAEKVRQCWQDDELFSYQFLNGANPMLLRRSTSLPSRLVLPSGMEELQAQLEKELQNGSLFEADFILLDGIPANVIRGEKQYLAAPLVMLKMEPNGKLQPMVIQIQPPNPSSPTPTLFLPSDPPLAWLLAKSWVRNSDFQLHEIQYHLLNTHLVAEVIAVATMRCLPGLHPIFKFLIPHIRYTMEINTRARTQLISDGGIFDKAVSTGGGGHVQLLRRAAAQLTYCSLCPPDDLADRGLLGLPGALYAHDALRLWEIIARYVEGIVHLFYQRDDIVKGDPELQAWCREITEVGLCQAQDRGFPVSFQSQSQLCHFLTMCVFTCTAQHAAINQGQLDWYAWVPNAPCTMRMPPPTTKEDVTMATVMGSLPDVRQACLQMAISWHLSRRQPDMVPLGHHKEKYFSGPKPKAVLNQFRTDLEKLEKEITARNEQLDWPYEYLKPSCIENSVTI
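Hydroperoxide product was detected by ferrous iron/xylenol orange as the 573 to 405 nm absorbance ratio. Arachidonic acid at 40 uM (final) was turned over for 30 min at room temperature by 150 nM human 12hLO, pH 7.0 Hepes buffer, after 15 min compound preincubation.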
MmCpn inh = M. maripaludis TRiC chaperonin inhibition | Potency, µM (doses to about 76.9 µM), for the others: top-dose activity, negative = inhibition, hits mostly inhibitors | purified Mm-Cpn ATPase, ADP Transcreener TR-FRET | actives 0.031% (n = 330,000); note: potency is the fitted concentration of half-maximal effect; % is set by controls: 0 for no effect and ±100 for the full control effect; nearly all actives have a fitted effect of over 80% in size
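ATPase read-out: TR-FRET ADP immunoassay (anti-ADP Eu cryptate vs ADP-d2), ex 320 nm, em 590/665 nm; signal drops as ADP forms. Enzyme 25 nM, ATP 10 uM, 30 min at 37°C after 10 min compound preincubation.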
ASM inhibitor = human S-ASM enzyme inhibition. Potency, µM (top dose mostly 57.5 µM), for inactives: at the highest dose activity change, negative = inhibition, most hits filed as inhibitors. AID 504937. placental ASM, HMU-PC fluorogenic substrate, 60 min. P17405. actives 0.006% (n = 340,000); note: potency is the fitted concentration of half-maximal effect
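Fluorogenic HMU-PC substrate (9 uM final) is turned over by placental ASM in 60 min at 37 C after a 10 min compound preincubation. Reaction ended by alkaline stop (pH 10), with fluorescence read at 386/447 nm.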
p53 reactivation = restores transcriptional activity of mutant p53 | H1299 p53-A138V BP100-luciferase reporter, luminescence, 24 h | Potency, µM (series often up to 92.2 µM), inactives show at the top dose activity change, positive = activation, usual class: activators | actives 0.063% (n = 320,000); note: potency is the fitted concentration of half-maximal effect; % of control where 0% means no effect; nearly all actives have a fitted effect of over 45% in size
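H1299 (p53-null), stable ts p53-A138V + BP100-Luc; 1000 cells/well, Opti-MEM/10% FBS; cpd 4 pt, 1:5; 24 h, 37 deg C, 5% CO2; detection reagent 10 min RT; luminescence.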
PINK1 expr mod = modulators of PINK1 expression; Potency, µM (highest dose often 76.6 µM), for the others: at the highest dose activation (PINK1 increase), usual class: activators; PINK1 immunofluorescence, high-content cytometry, 24 h; actives 0.2% (n = 410,000); active = well fitted activation curve with a large enough effect; inconclusive = small, poorly fitted or top-dose-only effect; cell line not stated here; note: potency is the fitted concentration of half-maximal effect; % of control where 0% means no effect; nearly all actives have a fitted effect of over 65% in size
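Cells are seeded, rested 12 hours, then given compound at five concentrations or DMSO for 24 hours. After fixation, blocking and antibody staining, PINK1 amount and mitochondrial localization are scored; CCCP serves as control.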
Active calls of the source: *; ! = not confirmed by another sample; [ ] = remark or other dose. Unless noted, calls come from the whole dose curve; as a rule, active = well fitted curve in the direction sought with a large enough effect; inconclusive = small, poorly fitted or top-dose-only effect, or another doubt; inactive = no such curve, though single readings can be large; an effect the other way counts as inactive or inconclusive.

How did Cc1ccc(-c2nnc3ccc(SC(C)C(=O)O)nn23)cc1 (configuration not stated) do in these assays?
CCT modulator: -2.2; 12-LOX inh: 31.6µM*; MmCpn inh: -4.4%; ASM inhibitor: 4.1%; p53 reactivation: 1.7%; PINK1 expr mod: 3.6%

Results for Cc1nnc(N/N=C/c2cccc(OCc3ccc(Cl)c(Cl)c3)c2)n1N ?
CCT modulator: -1.4; 12-LOX inh: 17.8µM*; MmCpn inh: -2.2%; ASM inhibitor: inconclusive; p53 reactivation: inconclusive; PINK1 expr mod: 0.9%

How did COCCn1cnc2c1c(=O)n(CC(=O)Nc1c(C)cccc1C)c(=O)n2CC(C)C do in these assays?
12-LOX inh: 3.7%

How did NCC(=O)N1CCC(n2nccc2NC(=O)c2ccc3c(c2)OCO3)CC1 do in these assays?
12-LOX inh: 44.4%

What do the screens show for `Cc1ccc(/C=C/C(=O)Nc2ccc(Oc3ccccc3)cc2)o1`?
CCT modulator: -7.1; 12-LOX inh: 15.8µM*; MmCpn inh: -6.4%; ASM inhibitor: -1.7%; p53 reactivation: inconclusive; PINK1 expr mod: 1.9%

What do the screens show for `CCOc1ccc(-c2[nH]ncc2Oc2ccccc2OC)c(O)c1`?
CCT modulator: -0.9; 12-LOX inh: inconclusive; MmCpn inh: 0.4%; ASM inhibitor: -11.2%; p53 reactivation: -3.0%; PINK1 expr mod: 4.4%

What do the screens show for `Nc1nonc1C(=O)N/N=C/c1cc2c(cc1[N+](=O)[O-])OCO2`?
CCT modulator: 0.2; 12-LOX inh: -34.5%; MmCpn inh: 0.2%; ASM inhibitor: -3.1%; p53 reactivation: 0.3%; PINK1 expr mod: 39.8µM*

How did CC(C)NC(=S)N/N=C1\CCCCC1C1CCCCC1 (configuration not stated) do in these assays?
CCT modulator: 0.8; 12-LOX inh: 22.4µM*; MmCpn inh: 0.7%; ASM inhibitor: -3.0%; p53 reactivation: inconclusive; PINK1 expr mod: 5.8%[38.3 µM]

Results for Cc1ccc(C)c(NC(=O)C2=Cc3sc4c(c3CS2)CCCC4)c1 ?
12-LOX inh: 17.8µM*

Results for CC1(C(=O)NS(=O)(=O)c2ccc(Br)cc2)CCN1C(=O)CCc1cccs1 (configuration not stated) ?
CCT modulator: -0.8; 12-LOX inh: inconclusive; PINK1 expr mod: 2.2%

What do the screens show for `CC(C)=CCc1c(O)ccc2c1OC(c1ccc(O)c(O)c1)CC2=O` (configuration not stated)?
CCT modulator: 2.3; 12-LOX inh: 28.2µM*; ASM inhibitor: -10.6%; p53 reactivation: -6.0%; PINK1 expr mod: 5.2%

How did CN(CC(=O)Nc1cccc(F)c1)C(=O)Cc1csc(-c2ccccc2)n1 do in these assays?
12-LOX inh: -10.9%

How did Cc1ccc(C2=CC(c3c(F)cccc3Cl)n3ncnc3N2)cc1 (configuration not stated) do in these assays?
12-LOX inh: -24.0%

Results for O=C(CCN1C(=O)/C(=C/c2ccccc2Cl)SC1=S)N1CCCC1 ?
CCT modulator: 1.6; 12-LOX inh: -7.6%; MmCpn inh: 0.2%; ASM inhibitor: -2.4%; p53 reactivation: -32.3%; PINK1 expr mod: -0.6%

How did C/C(=N\Nc1ccccc1)c1cccc([N+](=O)[O-])c1 do in these assays?
12-LOX inh: 6.31µM*

What do the screens show for `O=c1c(O)c(-c2ccc(O)cc2)oc2cc(O)cc(O)c12`?
CCT modulator: 0.2; 12-LOX inh: inconclusive; ASM inhibitor: -13.3%; PINK1 expr mod: 0.1%

What do the screens show for `CC(C)CC(=O)N1CCC(N2C(=O)C3(CCCC3)C2c2ccccc2)CC1` (configuration not stated)?
12-LOX inh: 33.5%

Results for Cc1ccc(C(=O)OCc2ccc(C#N)cc2)cc1 ?
12-LOX inh: -26.3%

How did COc1ccc(C(=O)NNC(=S)NC(=O)c2ccco2)cc1 do in these assays?
CCT modulator: -0.1; 12-LOX inh: 0.0%; MmCpn inh: -0.7%; ASM inhibitor: -0.8%; p53 reactivation: 14.9%; PINK1 expr mod: -2.3%

How did N#C/C(=C\c1ccc(N2CCOCC2)o1)C(=O)Nc1ccc(O)cc1 do in these assays?
CCT modulator: 1.1; 12-LOX inh: -39.3%; MmCpn inh: -16.3%; ASM inhibitor: -15.3%; p53 reactivation: 0.3%; PINK1 expr mod: inconclusive

How did Cc1cccc(C)c1-n1cccc1/C=C1\SC(=S)N(c2cccc(C(=O)O)c2)C1=O do in these assays?
CCT modulator: -0.3; 12-LOX inh: 44.7µM*; MmCpn inh: 0.8%; ASM inhibitor: -27.2%; p53 reactivation: 9.9%; PINK1 expr mod: 3.8%

What do the screens show for `COCCn1c(=S)[nH]c2ccccc21`?
CCT modulator: -1.8; 12-LOX inh: -16.7%; MmCpn inh: -3.7%; ASM inhibitor: 2.4%; p53 reactivation: -3.7%; PINK1 expr mod: 2.1%

Results for CCOC(=O)c1cccn1C1C(=O)N(Cc2ccc(C(F)(F)F)cc2)c2ccccc21 (configuration not stated) ?
12-LOX inh: -11.4%

Results for Cc1ccc(NC(=O)c2oc3ccccc3c2C)cc1C ?
12-LOX inh: 30.2%

Results for O=C(O)CCNC(=O)c1ccc(N=Nc2ccc(O)c(C(=O)O)c2)cc1 ?
12-LOX inh: 34.3µM*

How did C=CCn1c(SCC(=O)Nc2ccccc2)nc2c1c(=O)[nH]c(=O)n2C do in these assays?
12-LOX inh: -47.3%

How did COc1ccc(S(=O)(=O)N(CC(=O)NC(C)C)Cc2ccccc2)cc1 do in these assays?
CCT modulator: 0.5; 12-LOX inh: -17.3%; MmCpn inh: 1.2%; ASM inhibitor: 3.5%; p53 reactivation: -2.9%; PINK1 expr mod: inconclusive

How did CC(=O)Oc1ccc2ccccc2c1C(NC(=O)Cc1ccccc1)c1ccc(Cl)cc1 (configuration not stated) do in these assays?
CCT modulator: -0.1; 12-LOX inh: -24.4%; MmCpn inh: -2.6%; ASM inhibitor: -11.7%; p53 reactivation: -4.2%; PINK1 expr mod: 14.1µM*

How did Cc1ccc(NC(=S)Nc2ccccc2)nc1 do in these assays?
12-LOX inh: 22.4µM*

What do the screens show for `CCCCc1nc(NCCOCCO)c(C#N)c2c1CCCC2`?
12-LOX inh: 3.3%

How did CC/C=C/C(=O)N1CC2(CC(c3cccc(NC(=O)CC(c4ccccc4)c4ccccc4)c3)=NO2)C[C@@H]1C(N)=O (some centres not stated) do in these assays?
CCT modulator: -33.2*; 12-LOX inh: inconclusive; MmCpn inh: 1.8%; ASM inhibitor: -7.2%; p53 reactivation: -1.1%; PINK1 expr mod: 0.4%

What do the screens show for `COC(=O)c1ccc(Nc2cc(C)nc3ccc(C)cc23)cc1`?
CCT modulator: -39.0*; 12-LOX inh: 15.1%; MmCpn inh: 0.5%; ASM inhibitor: 41.9%; p53 reactivation: 4.4%; PINK1 expr mod: -1.6%
